Data on 93 compounds can be found in PubChem BioAssay AID743279 (National Center for Advancing Translational Sciences (NCATS), 2014).

The campaign covered roughly 360,000 compounds. About 17,000 (4.7%) were called active. About 5% were inconclusive and are not listed. Many of the other results were omitted from the sample, so actives are more common in it than they were. A number with no mark means an inactive call. No stated cut-off is given here; in the data, active means activity change below about -50%; inconclusive means mostly about -30% to -49%; inactive means weaker than that.
On the % scale 0 is the no-effect control and ±100 the full control effect.

The nature of the test: qHTS for Inhibitors of Inflammasome Signaling: IL-1-beta AlphaLISA Primary Screen. The following applies: THP-1 LPS/ATP IL-1B secretion, 16 h; at 57.5 µM, hits give low values. The gist of the method: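 Secreted IL-1B measured by AlphaLISA bead assay after 16 h compound exposure of THP-1 cells; compounds (final up to 57.5 uM) added 1 h before LPS (250 ng/mL) and ATP (1.25 mM) stimulation; lower signal means less secretion.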
`CSCCC(NC(=O)c1ccco1)C(=O)NCCc1ccc(F)cc1` (stereo not drawn): the activity change is -9.3%.
As to `CC(=O)N1CCN(C(=O)c2cc(-c3ccc(C)o3)nc3ccccc23)CC1`, the activity change was 23.1%.
Take `COc1ccc(S(=O)(=O)N2CCSCC2)cc1`: the activity change is 0%.
To `CCN(CC)c1ccc(NC(=O)CN2CCN(c3ccccn3)CC2)cc1` belongs 2.92%; to `CSc1nnc2c(n1)OC(c1cn(C)c3ccccc13)N(C(C)=O)c1ccccc1-2` (stereo not drawn), 0.333%; to `COC1=CC(=O)OC(c2ccc(OC)cc2)C1` (stereo not drawn), -17.1%.
Regarding `O=C(COC(=O)Cc1ccc(Cl)cc1Cl)NCc1ccco1`, the activity change was 0.688%.
With `Cc1ccccc1NC(=O)CSc1nc2ccc(Nc3nc(N4CCOCC4)nc(N4CCOCC4)n3)cc2s1`, the activity change is 0%.
Then `CCN(CCCNC(=O)CCn1c(=O)[nH]c2ccsc2c1=O)c1ccccc1`, with -7.98%.
For the compound `CSc1ncc(C(=O)NCCCc2ccccc2)c(C)n1`, the activity change is 0%.
As for `COc1cc(NC(=O)C2CCN(c3cnccn3)CC2)cc(OC)c1`, the activity change was -9.18%.
As for `CCCCn1c(CN2CCN(CCO)CC2)nc2ccccc21`, the activity change was 44.1%.
As to `Cc1ccc2c(C)c(C(=O)N3CCN(c4ccncc4)CC3)oc2c1C`, the activity change is -52.1% (active).
Then `O=C(Nc1cccnc1)c1cc([N+](=O)[O-])ccc1Cl`, with 0%; and `CC(C)n1ncc2c(C(=O)N3CCN(Cc4cccs4)CC3)cc(C3CC3)nc21`, with -6.72%; and `CCN1CCN(C(=O)CCN2C(=O)c3ccccc3C2=O)CC1`, with 15.8%.
To `CCCCNC(=O)CCn1c(=O)c2ccccc2n(Cc2cc(C)ccc2C)c1=O` belongs -9.41%; to `O=C1CCC(=O)N(O)CCCCCNC(=O)CCC(=O)N(O)CCCCCNC(=O)CCC(=O)N(O)CCCCCN1`, 38.7%; to `CCc1ccc(NC(=O)N[C@H](C(=O)O)C(C)CC)cc1` (stereo partly drawn), 21.9%.
Consider `CCc1ccc(C2C(C#N)=C(N)Oc3n[nH]c(CC(=O)OC)c32)cc1` (stereo not drawn), for which the activity change is -9.71%.
With `CC1C(=O)Nc2ccccc2N1C(=O)c1c(F)cccc1F` (stereo not drawn), the activity change was -9.24%.
As for `O=c1nc(NO)ccn1C1CCCO1` (stereo not drawn), the activity change was 13.7%.
To `O=C(CCN1C(=O)c2ccccc2C1=O)NCCN1CCOCC1` belongs -5.01%.
As for `O=C(NCc1ccccc1)C1CNCC(C(=O)NCc2ccccc2)C1` (stereo not drawn), the activity change was -14.4%.
As to `Cc1nc(-c2ccc(F)cc2)c(CC(=O)N2CCN(S(=O)(=O)c3ccc(F)cc3)CC2)s1`, the activity change was -7.47%.
As to `N#CC1=C(N)Oc2cc(O)ccc2C1C1CCCCC1` (stereo not drawn), the activity change is 50.4%.
`CCOC(=O)COn1c(=O)c(-c2ccc(OCC)cc2)[n+]([O-])c2ccccc21`: the activity change is 4.15%.
Then `COc1cccc(OC)c1C(=O)N1CCN(Cc2ccccc2F)CC1`, with -14.9%; and `Cc1ccc(N(C(=O)c2snc(C(N)=O)c2N)C(C(=O)NCC2CCCO2)c2c[nH]c3ccccc23)cc1` (stereo not drawn), with -66.2% (active); and `O=S1(=O)CC(N2CCN(CCO)CC2)CN1C1CCCC1` (stereo not drawn), with -8.55%.
To `COC(=O)c1ccc2nc(-c3cccc(Br)c3)c(Cc3ccc(OC)cc3C)n2c1` belongs 2.21%.
For the compound `NS(=O)(=O)c1ccc2nc(NC(=O)C3=COCCO3)sc2c1`, the activity change was 4.02%.
`COC(=O)CNS(=O)(=O)c1ccc(Cc2ccc(S(=O)(=O)NCC(=O)OC)cc2)cc1`: the activity change is -100% (active).
Then `CCCc1cc(=O)[nH]c(SCC(=O)N2CCN(S(=O)(=O)c3ccc(C)cc3C)CC2)n1`, with 0%; and `Cc1cc2oc(C(=O)Nc3c(C)n(C)n(-c4ccccc4)c3=O)c(C)c2cc1Cl`, with 0%; and `COC1=CC(=O)OC(C)(c2ccccc2)C1` (stereo not drawn), with 9.74%.
To `CCNc1c(NS(=O)(=O)c2ccc(C3CCCCC3)cc2)c(=O)oc2ccccc12` belongs 29.7%; to `CCOC(=O)c1ccc(CS(=O)c2ccc(Cl)cc2)o1` (stereo not drawn), -4.53%; to `CCOc1cc2[nH]c(=S)n(Cc3ccc(C(=O)NCCOC)cc3)c(=O)c2cc1OCC`, 0%.
As to `CC(=O)c1cccc(NC(=O)COc2ccc(S(=O)(=O)N3CCOCC3)cc2)c1`, the activity change was -9.57%.
Consider `COc1c(O)cccc1-c1nnn(CCC(=O)OCC(=O)c2ccccc2)n1`, for which the activity change is 14.4%.
To `OC[C@@H]1CN(Cc2ccc(-c3ccccc3)cc2)C[C@H](n2cnc3c(NC4CCCC4)ncnc32)O1` belongs -3.87%; to `Cc1cc(C)c2c(=O)n3c(nc2c1)C(CC(C)C)NC(=O)c1cc2ccccc2cc1-3` (stereo not drawn), 24.5%.
To `O=C(/C=C/c1ccc2c(c1)OCCO2)c1ccc(O)cc1` belongs -103% (active); to `O=C1N(c2ccc(Cl)cc2)C(c2ccc(Cl)cc2)N2CCCN12` (stereo not drawn), -5.15%; to `CCOC(=O)c1ccc(NC(=O)c2nc[nH]c2C(=O)NCc2ccccc2)cc1`, 7.09%.
To `CCN1/C(=C/c2ccc3ccc(C)cc3[n+]2CC)Sc2ccccc21` belongs -101% (active).
With `CC1(C)CC(=O)C=C(c2ccccc2CO)C1=O`, the activity change was 22.9%.
Then `COc1ccc(-c2cc(C(=O)N(C)CC(=O)Nc3ccccc3Cl)c3ccccc3n2)cc1OC`, with -52.1% (active).
As to `COc1ccc(CCNc2cc(C)nc3c(-c4ccc(Cl)cc4)c(C)nn23)cc1OC`, the activity change is 15.4%.
Regarding `O=C1c2ccccc2-c2ccccc2NC1O` (stereo not drawn), the activity change is 7.09%.
As to `CC(=O)OC[C@@H]1CN(Cc2ccccc2)C[C@H](n2cnc3c(NCc4ccco4)ncnc32)O1`, the activity change was 16.4%.
To `O=C(OCc1ccc(-c2ccccc2)cc1)c1cccc(O)c1` belongs -71.1% (active); to `CN1CCN(C(=O)c2ccc(-c3cc4nc(NCc5cccnc5)n(C)c(=O)c4s3)cc2)CC1`, -15.2%.
As for `O=C(CN1C(=O)S/C(=C\c2ccccc2Cl)C1=O)NC1C=CS(=O)(=O)C1` (stereo not drawn), the activity change was -99.6% (active).
Consider `Cc1noc(C)c1COC(=O)c1cc2ccccc2cc1O`, for which the activity change was -1.49%.
On to `CCOC(=O)c1cccc(NC(=O)CCn2nnc3ccccc32)c1`, for which the activity change was -9.21%.
`COc1ccc(-c2csc3nc(-c4ccccc4F)oc(=O)c23)cc1OC`: the activity change was -84.4% (active).
As to `CCCC(=O)N1CCC1(C)C(=O)NCc1ccc(C(C)C)cc1` (stereo not drawn), the activity change was -18%.
Then `CC1CCCCN1CCCNC(=O)Cn1ncc2c([nH]c3ccccc32)c1=O` (stereo not drawn), with 14.3%; and `Cc1ccc(-c2csc(C(C#N)=C(O)CN3CCN(C(=O)c4ccco4)CC3)n2)cc1`, with -7.72%; and `O=C(Nc1cccc(S(=O)(=O)NC2=NCCC2)c1)C1CCCCC1`, with 23.8%.
Take `Cc1ccc2nc(SCc3nnc(-c4ccccc4[N+](=O)[O-])o3)c(C#N)cc2c1`: the activity change was 24.6%.
Consider `Cc1sc2nc(-c3ccccc3F)oc(=O)c2c1C`, for which the activity change is 43.9%.
Then `Nc1nc2c(ncn2[C@@H]2O[C@H](CNCc3ccc(OCCCN4CCOCC4)cc3)[C@@H](O)[C@H]2O)c(=O)[nH]1`, with 16.8%; and `COC(=O)c1cc2n(n1)CCCNC2=O`, with -12.8%; and `CCN1CCCC1CNc1ncnc2c1[nH]c1ccc(F)cc12` (stereo not drawn), with -94.3% (active).
For the compound `OCCC1CN(Cc2ccc3nsnc3c2)CCN1C1CCCCC1` (stereo not drawn), the activity change was 36.7%.
Turning to `CCc1nc2c(=O)[nH]cnc2o1`, the activity change was -0.15%.
Then `CCCCc1ccc(S(=O)(=O)NC(=O)C2(C)CCN2C(=O)c2ccccc2)cc1` (stereo not drawn), with 48.7%; and `Cc1cc(NC(=O)CCN2CCN(Cc3ccccc3)CC2)ccc1Br`, with -54% (active); and `C#CCNC(=O)C[C@@H]1C[C@@]2(C(=O)OCC)CCCC=C2N(Cc2ccco2)C1=O`, with 43.1%.
For `Cc1ccc(C)c(S(=O)(=O)Nc2cc(C)on2)c1`, the activity change is -7.66%.
To `O=C(Nc1cccc(F)c1)NC1CCCCCCC1` belongs -92.1% (active).
Then `CCOC(=O)C1CCCN(C(=O)c2ccc(N(C)C)cc2)CC1` (stereo not drawn), with 14.2%.
Turning to `CC(C)Nc1nc(NCCOc2ccccc2Cl)c2sccc2n1`, the activity change was -90.6% (active).
To `COc1ccc(-c2csc(Nc3cccc(C)n3)n2)cc1OC` belongs -7.72%.
Regarding `CCc1nc2ccc(C(=O)N3CCC(O)(Cc4ccccc4)CC3)cn2c1N(C)C(=O)Cc1ccccc1`, the activity change was 1.17%.
Then `CCOC(=O)C1=C(c2ccc(OC)cc2)C(=O)c2ccccc2C1=O`, with -99% (active); and `CC(=O)Nc1ccc(C(=O)OCC(=O)Nc2ccc([N+](=O)[O-])cc2C(F)(F)F)cc1`, with -1.11%.
For the compound `C=CC[C@H](CC(=O)N(CCO)Cc1ccccc1)C(=O)N[C@@H](COC(=O)[C@@H](CC=C)Cc1ccc(F)cc1)Cc1ccccc1`, the activity change is -67.6% (active).
Then `Cc1cccc(C)c1Cn1c(C)c(C(=O)NCc2cccc(Cl)c2)sc1=O`, with -13.4%.
To `Cc1cc(Br)cn2c(Cc3cccc(F)c3)c(-c3cccc(Br)c3)nc12` belongs 25.5%; to `NC(Cc1ccccc1)c1csc(Nc2cc(Oc3ccccc3)ncn2)n1` (stereo not drawn), 0%.
On to `CCOc1ccc(C(O)Cn2c(=N)n(CCN3CCCCC3)c3ccccc32)cc1` (stereo not drawn), for which the activity change is -60.3% (active).
Take `O=C1CC(c2ccccc2)C(=O)N2C(=O)CC(c3ccccc3)C(=O)N12` (stereo not drawn): the activity change is -11.1%.
With `Cc1ccc(CNC(=O)C2CCN(S(=O)(=O)c3ccc4nc5c(c(C(=O)O)c4c3)CC(C)CC5)CC2)cc1` (stereo not drawn), the activity change was 1.65%.
To `O=S1(=O)C=C(SCCN2CCCC2)c2ccccc21` belongs -84.4% (active).
To `COc1ccc(NC(=O)c2cccc(Cl)c2)c[n+]1[O-]` belongs -0.66%; to `CC(=O)OCCN(CCCn1c(-c2ccncc2)nc2ccccc21)c1nc(-c2ccc(C)cc2)cs1`, 14.2%.
In the case of `O=C(OCc1cn([C@@H]2C[C@H](c3ccc(Cl)cc3)N(Cc3cccs3)C[C@H]2O)nn1)c1ccccc1`, the activity change is 10.7%.
With `C=CCSc1nc(Cc2ccc(Cl)cc2)nc2ccccc12`, the activity change was -12.9%.
To `COc1cccc(CNc2nc(NCc3cccs3)nc3ccsc23)c1` belongs -4.63%.
